Compound activity deposited in PubChem by National Center for Advancing Translational Sciences (NCATS).
Pol eta inh-1: qHTS for Inhibitors of Polymerase Eta; Potency, µM (highest dose often 114 µM), usual class: inhibitors; recombinant Pol eta, fluorescent DNA replication assay; DNA polymerase eta (Homo sapiens), Q9Y253; AID 588591, 2011; hit rate 1.2% among 390,000
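Fluorescent replication assay: 50 nM final substrate added after a 15 min room-temperature compound preincubation with 10 nM enzyme. Signal taken at 0 min and again at 10 min.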
WRN helicase inh: qHTS for Inhibitors of WRN Helicase. Bifunctional 3'-5' exonuclease/ATP-dependent helicase WRN (Homo sapiens), Q14191. WRN helicase unwinding, fluorescent forked duplex, kinetic. Potency, µM (titrated, usually from 114 µM), hits mostly inhibitors. hit rate 0.46% among 360,000. AID 651768, 2012; note: nearly all actives have a fitted effect of over 55% in size
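WRN at 20 nM final was preincubated with compound for 15 min at room temperature; reaction started with 100 nM forked duplex oligonucleotide carrying fluorophore and quencher plus 2 mM ATP (final). Unwinding followed kinetically by red fluorescence (ex 525/em 598 nm).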
Pol beta inh: qHTS Assay for Inhibitors of DNA Polymerase Beta; P06746; Pol beta primer extension/strand displacement, fluorescence kinetic; Potency, µM (top dose mostly 114 µM), actives largely listed as inhibitors; hit rate 1.3% among 340,000; AID 485314, 2010
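Values derive from four-parameter Hill fits of normalized kinetic data: reads at 0 and 10 min following addition of 50 nM substrate to 10 nM Pol beta preincubated 15 min with compound.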
Pol iota inh: qHTS for Inhibitors of Polymerase Iota; DNA polymerase iota (Homo sapiens), Q9UNA4; Pol iota fluorescent replication assay, 10 min; Potency, µM (series often up to 115 µM), usual class: inhibitors; hit rate 1% among 390,000
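Pol iota at 10 nM preincubated 15 min with compounds at room temperature; reaction started with fluorescent substrate, 50 nM final. Fluorescence read kinetically at 0 and 10 min; buffer-only wells as negative control.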
Pol kappa inh-1: qHTS for Inhibitors of Polymerase Kappa; DNA polymerase kappa (Homo sapiens), Q9UBT6; purified Pol kappa, fluorescent DNA synthesis assay, 10 min; Potency, µM (doses to about 107 µM), actives largely listed as inhibitors; hit rate 0.53% among 400,000; AID 588579, 2011
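Kinetic fluorescence readout at 0 and 10 min followed reaction start with substrate at 50 nM final. Beforehand, enzyme (10 nM Pol kappa) stood 15 min with compound at room temperature; buffer-only wells were negative controls.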
PI5P4K alpha inh: qHTS for Inhibitors of phosphatidylinositol 5-phosphate 4-kinase (PI5P4K) | AID 652105, 2013 | hit rate 1.2% among 330,000 | PI5P4Kalpha enzyme, ADP-Glo luminescence, 60 min; active compounds read low | Phosphatidylinositol 5-phosphate 4-kinase type-2 alpha (Homo sapiens), P48426 | max response, %; active = max response of -50% or lower; inconclusive = between -30% and -50%; inactive = -30% or higher; note: value at the top dose of about 77 µM
Target sequence (P48426 whole entry, looked up): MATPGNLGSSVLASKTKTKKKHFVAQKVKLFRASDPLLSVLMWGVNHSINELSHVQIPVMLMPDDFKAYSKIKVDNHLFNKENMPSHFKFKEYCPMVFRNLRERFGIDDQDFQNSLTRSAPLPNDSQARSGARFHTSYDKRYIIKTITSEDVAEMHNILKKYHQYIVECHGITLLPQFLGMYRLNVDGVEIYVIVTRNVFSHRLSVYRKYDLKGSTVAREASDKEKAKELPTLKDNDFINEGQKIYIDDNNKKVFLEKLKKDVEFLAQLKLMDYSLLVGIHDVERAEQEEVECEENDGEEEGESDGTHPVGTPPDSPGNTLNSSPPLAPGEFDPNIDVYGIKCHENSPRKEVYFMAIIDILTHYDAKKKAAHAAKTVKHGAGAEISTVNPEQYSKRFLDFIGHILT
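qHTS, 1536-well: enzyme/substrate mix, compound by pin tool, 5 microM ATP final; RT 60 min; ADP-Glo reagents 1 (45 min) then 2 (30 min); luminescence.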
GALK confirm: Confirmation Assay for Inhibitors of Human Galactokinase (GALK). shares compounds with Pol eta inh-1. purified GALK, Kinase-Glo ATP depletion luminescence. Potency, µM (titrated, usually from 115 µM), usual class: inhibitors. hit rate 70% among 150
Redox cycling: Confirmatory Assay for Inhibitors of Human Galactokinase (GALK): Phenol-HRP redox assay counterscreen; shares compounds with Pol eta inh-1; Potency, µM (doses to about 115 µM), usual class: inhibitors; AID 2035, 2009; hit rate 40% among 150; Phenol red-HRP H2O2 redox cycling, absorbance 600 nm
HEK293 tox: Secondary Assay for Inhibitors of Human Galactokinase (GALK): HEK-293 Cell Viability Assay; shares compounds with Pol eta inh-1; HEK-293 viability, ATP luminescence (CellTiter-Glo), 24/48 h; Potency, µM (series often up to 46.1 µM), most hits filed as inhibitors; hit rate 10% among 170; AID 2547, 2010
Pol kappa inh-2: qHTS for Inhibitors of Polymerase Kappa: Confirmatory Assay for Cherry-picked Compounds; shares compounds with Pol eta inh-1; hit rate 76% among 920; Potency, µM, usual class: inhibitors; purified Pol-kappa, fluorescent strand-displacement substrate
Pol eta inh-2: qHTS for Inhibitors of Polymerase Eta: Confirmatory Assay for Cherry-picked Compounds | shares compounds with Pol eta inh-1 | Pol eta primer extension, TAMRA/BHQ fluorescence, 10 min | Potency, µM, actives largely listed as inhibitors | hit rate 64% among 2,600 | AID 720502, 2013
Numbers stand for hits; ! = repeats disagree; [ ] = remark or other dose. In the library only some 2.8% were active in any assay of this set; here they are far more common. Unless noted, calls come from the whole dose curve; as a rule, active = well fitted curve in the direction sought with a large enough effect; inconclusive = small, poorly fitted or top-dose-only effect, or another doubt; inactive = no such curve, though single readings can be large; an effect the other way counts as inactive or inconclusive.

`COc1ccccc1-c1nn2c(-c3cc(-c4ccccc4)n[nH]3)nnc2s1` gave Pol iota inh inactive and Pol kappa inh-1 inactive.
`CC(=O)c1cccc(S(=O)(=O)NCCCN2CCOCC2)c1` gave Pol eta inh-1 20µM, WRN helicase inh inactive[11.6 µM], Pol iota inh 44.7µM, Pol kappa inh-1 inconclusive, PI5P4K alpha inh inactive and Pol eta inh-2 75.7.
Screening Cc1c(Cl)cnc(NC(=O)COC(=O)CNC(=O)c2ccccc2)c1Cl returned Pol eta inh-1 50µM, WRN helicase inh inactive[11.6 µM], Pol iota inh inactive, Pol kappa inh-1 inactive, PI5P4K alpha inh inactive, Pol kappa inh-2 inconclusive and Pol eta inh-2 inconclusive.
`CC(C)Cn1c(N)c(C(=O)COC(=O)C2Cc3ccccc3CN2S(C)(=O)=O)c(=O)n(C)c1=O` (stereo not drawn) gave Pol eta inh-1 22.4µM, WRN helicase inh inconclusive, Pol iota inh 44.7µM, Pol kappa inh-1 inconclusive, PI5P4K alpha inh inactive, Pol kappa inh-2 inconclusive and Pol eta inh-2 inconclusive.
For O=C(COC(=O)CNC(=O)c1ccc([N+](=O)[O-])o1)Nc1ncc(Cl)cc1Cl the results were Pol eta inh-1 inconclusive, WRN helicase inh inactive[11.6 µM], Pol iota inh inconclusive, Pol kappa inh-1 inactive, PI5P4K alpha inh inconclusive and Pol eta inh-2 inconclusive.
COc1c(OC2OC(C(=O)O)C(O)C(O)C2O)cc(O)c2c(=O)cc(-c3ccccc3)oc12 (stereo not drawn) was read as Pol eta inh-1 inactive, WRN helicase inh inactive, Pol beta inh inactive, Pol iota inh inactive, Pol kappa inh-1 inactive and PI5P4K alpha inh inactive.
Screening Cc1nnc(N2C(=O)C(O)=C(C(=O)c3ccco3)C2c2cccc([N+](=O)[O-])c2)s1 (stereo not drawn) returned Pol eta inh-1 inactive, WRN helicase inh inconclusive, Pol beta inh inactive, Pol iota inh inactive, Pol kappa inh-1 inactive and PI5P4K alpha inh inactive.
COCCCn1c(=O)/c(=C\c2ccccc2OC(C)C)s/c1=C(/C#N)C(=O)Nc1ccc(C(=O)O)cc1 was read as Pol eta inh-1 inconclusive, WRN helicase inh inconclusive, Pol beta inh inactive, Pol iota inh inconclusive, Pol kappa inh-1 inactive, PI5P4K alpha inh inactive and Pol eta inh-2 43.
Cc1cccc2c1-c1sc(C(=O)Nc3nccs3)cc1CO2 was read as Pol eta inh-1 inactive, WRN helicase inh inactive, Pol beta inh inactive, Pol iota inh inactive, Pol kappa inh-1 inactive and PI5P4K alpha inh inactive.
`CSc1ccc(/C=C2\C(=N)N3N=C(CC(=O)N4CCCCC4)SC3=NC2=O)cc1` gave Pol eta inh-1 45µM, WRN helicase inh inactive[11.6 µM], Pol beta inh inconclusive, Pol iota inh inconclusive, Pol kappa inh-1 89µM, PI5P4K alpha inh inconclusive and Pol kappa inh-2 67.
For COc1ccc(N2CCN(S(=O)(=O)c3ccc4c(c3)CC(C)N4C(C)=O)CC2)cc1 (stereo not drawn) the results were Pol eta inh-1 inactive, Pol beta inh inactive, Pol iota inh inactive and Pol kappa inh-1 inactive.
For CCCN1C(=O)/C(=C\C=C2/Sc3ccccc3N2CCO)SC1=S the results were Pol eta inh-1 inactive, WRN helicase inh inactive, Pol beta inh inactive, Pol iota inh inactive, Pol kappa inh-1 inactive and PI5P4K alpha inh inactive.
CN(C)c1ccc(CNS(=O)(=O)c2ccc3c(c2)C(C)(C)C(=O)N3C)cc1 was read as Pol eta inh-1 inactive, WRN helicase inh inactive, Pol beta inh inactive, Pol iota inh inactive, Pol kappa inh-1 inactive and PI5P4K alpha inh inactive.
Screening COC(=O)c1cccc(CC2(C)C(=O)Nc3cc(-c4ccccc4Cl)ccc32)c1 (stereo not drawn) returned WRN helicase inh inactive and PI5P4K alpha inh inactive.
`COc1ccc(NC(=O)C2CCCN(S(=O)(=O)c3cccs3)C2)cc1OC` (stereo not drawn) gave Pol eta inh-1 inactive, WRN helicase inh inactive, Pol beta inh inactive, Pol iota inh inactive and Pol kappa inh-1 inactive.
COc1ccc(-n2c(NC(=O)c3ccco3)c(C#N)c3nc4ccccc4nc32)cc1 was read as Pol eta inh-1 20µM, WRN helicase inh 50µM, Pol beta inh inactive, Pol iota inh inactive, Pol kappa inh-1 inactive, PI5P4K alpha inh inactive, Pol kappa inh-2 67 and Pol eta inh-2 85.
COc1ccc(-c2c3c(=O)n(C)c(=O)n(C)c3cn2-c2cccc(N)c2)cc1 was read as Pol eta inh-1 inactive, Pol beta inh inactive, Pol iota inh inactive and Pol kappa inh-1 inactive.
Cc1ccc(Cl)cc1NC(=O)CCn1cnc2ccccc2c1=O was read as Pol eta inh-1 45µM, Pol beta inh inconclusive, Pol iota inh inconclusive, Pol kappa inh-1 inactive and Pol eta inh-2 76.
For Cc1ccc(/C=C2\C(=N)N3N=C(CC(=O)N4CCCCC4)SC3=NC2=O)cc1 the results were Pol eta inh-1 inconclusive, WRN helicase inh inactive[11.6 µM], Pol beta inh inactive, Pol iota inh inconclusive, Pol kappa inh-1 inconclusive, PI5P4K alpha inh inactive and Pol eta inh-2 19.
Screening Cn1nnnc1SCC1=C(C(=O)O)N2C(=O)C(NC(=O)Cn3nc(C(F)F)cc3C3CC3)C2SC1 (stereo not drawn) returned Pol eta inh-1 20µM, WRN helicase inh inactive[11.6 µM], Pol beta inh 18µM, Pol iota inh 35µM, Pol kappa inh-1 inconclusive, PI5P4K alpha inh inactive and Pol eta inh-2 inconclusive.
S=c1[nH]nc(Cc2sc(-c3ccccc3)nc2-c2ccccc2)o1 was read as Pol eta inh-1 inactive, WRN helicase inh inactive, Pol beta inh inactive, Pol iota inh inactive, Pol kappa inh-1 inactive, PI5P4K alpha inh inactive, GALK confirm 33µM, Redox cycling inactive and HEK293 tox inactive.
